{"source": "PubChem BioAssay AID1159580", "about": "(chemical genetic matrix, 2015)", "assay": "chemical genetic growth profiling, strain panel (AID 1159580);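 further: tested at 20 µM; growth read once vehicle control cultures reached saturation at 30 °C; 1 = growth at the plate median or of vehicle wells; lower values mean less growth of the strain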", "conditions": "S. cerevisiae deletion strains, growth OD", "note": "Screen size: about 5,500 compounds; about 2,000 (36%) were called active. Another 18% or so got no clear call; they are omitted. The list shows a part of the results. Values without a mark were called inactive. No stated cut-off is given here; in the data, active means normalized growth mostly below about 0.91 (no sharp cut-off); inconclusive means no clear call, values can overlap the other calls; inactive means mostly above about 0.92."}
{"compound": "Nc1nc(Cl)nc2c1ncn2[C@@H]1O[C@H](COP(=O)(O)OP(=O)(O)OP(=O)(O)O)[C@H](O)C1O", "note": "(some centres undefined)", "values": [{"measurement": "normalized growth", "setting": "locus YAL013W, strain DEP1, hits give low values", "result": 0.999}, {"measurement": "normalized growth", "setting": "locus YAL040C, strain CLN3, hits give low values", "result": 0.995}, {"measurement": "normalized growth", "setting": "locus YCL061C, strain MRC1 (second series), hits give low values", "result": 1}, {"measurement": "normalized growth", "setting": "locus YDR363W, strain ESC2, hits give low values", "result": 1.01}, {"measurement": "normalized growth", "setting": "locus YER002W, strain NOP16, hits give low values", "result": 0.99}, {"measurement": "normalized growth", "setting": "locus YGR078C, strain PAC10, hits give low values", "result": 1.01}, {"measurement": "normalized growth", "setting": "locus YJR075W, strain HOC1, hits give low values", "result": 1}, {"measurement": "normalized growth", "setting": "locus YMR307W, strain GAS1, hits give low values", "result": 0.997}, {"measurement": "normalized growth", "setting": "locus YNL128W, strain TEP1, hits give low values", "result": 1.01}, {"measurement": "normalized growth", "setting": "locus YNL175C, strain NOP13, hits give low values", "result": 0.995}, {"measurement": "normalized growth", "setting": "locus YNL197C, strain WHI3, hits give low values", "result": 1.02}, {"measurement": "normalized growth", "setting": "locus YNL224C, strain SQS1, hits give low values", "result": 0.987}, {"measurement": "normalized growth", "setting": "locus YOR083W, strain WHI5 (second series), hits give low values", "result": 1.01}]}
{"compound": "CCCc1c(C(=O)Sc2ccccn2)cnn1-c1ccc(Cl)cc1", "values": [{"measurement": "normalized growth", "setting": "locus YAR019C, strain CDC15, hits give low values", "result": 0.957}, {"measurement": "normalized growth", "setting": "locus YBL105C, strain PKC1, hits give low values", "result": 0.962}, {"measurement": "normalized growth", "setting": "locus YBR135W, strain CKS1, hits give low values", "result": 0.957}, {"measurement": "normalized growth", "setting": "locus YBR136W, strain MEC1, hits give low values", "result": 0.964}, {"measurement": "normalized growth", "setting": "locus YBR160W, strain CDC28, hits give low values", "result": 0.944}, {"measurement": "normalized growth", "setting": "locus YDL017W, strain CDC7, hits give low values", "result": 0.963}, {"measurement": "normalized growth", "setting": "locus YDL028C, strain MPS1, hits give low values", "result": 0.966}, {"measurement": "normalized growth", "setting": "locus YDL101C, strain DUN1, hits give low values", "result": 0.964}, {"measurement": "normalized growth", "setting": "locus YDL108W, strain KIN28, hits give low values", "result": 0.955}, {"measurement": "normalized growth", "setting": "locus YDL132W, strain cdc53, hits give low values", "result": 0.95}, {"measurement": "normalized growth", "setting": "locus YDL214C, strain PRR2, hits give low values", "result": 0.861}, {"measurement": "normalized growth", "setting": "locus YDR052C, strain DBF4, hits give low values", "result": 0.962}, {"measurement": "normalized growth", "setting": "locus YDR054C, strain cdc34, hits give low values", "result": 0.948}, {"measurement": "normalized growth", "setting": "locus YDR226W, strain ADK1, hits give low values", "result": 0.959}, {"measurement": "normalized growth", "setting": "locus YDR477W, strain SNF1, hits give low values", "result": 0.876}, {"measurement": "normalized growth", "setting": "locus YER123W, strain YCK3, hits give low values", "result": 0.847}, {"measurement": "normalized growth", "setting": "locus YER133W, strain GLC7, hits give low values", "result": 0.878}, {"measurement": "normalized growth", "setting": "locus YFL009W, strain cdc4, hits give low values", "result": 0.957}, {"measurement": "normalized growth", "setting": "locus YFL029C, strain CAK1, hits give low values", "result": 0.948}, {"measurement": "normalized growth", "setting": "locus YFR003C, strain YPI1, hits give low values", "result": 0.955}, {"measurement": "normalized growth", "setting": "locus YFR019W, strain FAB1, hits give low values", "result": 0.908}, {"measurement": "normalized growth", "setting": "locus YFR028C, strain CDC14, hits give low values", "result": 0.955}, {"measurement": "normalized growth", "setting": "locus YGR040W, strain KSS1, hits give low values", "result": 0.845}, {"measurement": "normalized growth", "setting": "locus YGR052W, strain FMP48, hits give low values", "result": 0.919}, {"measurement": "normalized growth", "setting": "locus YGR092W, strain DBF2, hits give low values", "result": 0.879}, {"measurement": "normalized growth", "setting": "locus YHR030C, strain SLT2, hits give low values", "result": 0.933}, {"measurement": "normalized growth", "setting": "locus YHR079C, strain IRE1, hits give low values", "result": 0.931}, {"measurement": "normalized growth", "setting": "locus YHR082C, strain KSP1, hits give low values", "result": 0.907}, {"measurement": "normalized growth", "setting": "locus YHR205W, strain SCH9, hits give low values", "result": 0.93}, {"measurement": "normalized growth", "setting": "locus YIL147C, strain SLN1, hits give low values", "result": 0.967}, {"measurement": "normalized growth", "setting": "locus YJL095W, strain BCK1, hits give low values", "result": 0.951}, {"measurement": "normalized growth", "setting": "locus YJL128C, strain PBS2, hits give low values", "result": 0.932}, {"measurement": "normalized growth", "setting": "locus YJL157C, strain FAR1, hits give low values", "result": 0.849}, {"measurement": "normalized growth", "setting": "locus YJR016C, strain ILV3, hits give low values", "result": 0.955}, {"measurement": "normalized growth", "setting": "locus YJR066W, strain TOR1 (second series), hits give low values", "result": 0.822}, {"measurement": "normalized growth", "setting": "locus YJR066W, strain TOR1, hits give low values", "result": 0.87}, {"measurement": "normalized growth", "setting": "locus YKL048C, strain ELM1, hits give low values", "result": 0.911}, {"measurement": "normalized growth", "setting": "locus YKL067W, strain YNK1, hits give low values", "result": 0.885}, {"measurement": "normalized growth", "setting": "locus YKL101W, strain HSL1, hits give low values", "result": 0.912}, {"measurement": "normalized growth", "setting": "locus YKL193C, strain SDS22, hits give low values", "result": 0.961}, {"measurement": "normalized growth", "setting": "locus YKL203C, strain TOR2, hits give low values", "result": 0.942}, {"measurement": "normalized growth", "setting": "locus YLR113W, strain HOG1, hits give low values", "result": "0.804 (active)"}, {"measurement": "normalized growth", "setting": "locus YLR133W, strain CKI1, hits give low values", "result": 0.912}, {"measurement": "normalized growth", "setting": "locus YLR403W, strain SFP1, hits give low values", "result": 0.861}, {"measurement": "normalized growth", "setting": "locus YML070W, strain DAK1, hits give low values", "result": 0.869}, {"measurement": "normalized growth", "setting": "locus YMR001C, strain CDC5, hits give low values", "result": 0.953}, {"measurement": "normalized growth", "setting": "locus YMR205C, strain PFK2 (second series), hits give low values", "result": 0.932}, {"measurement": "normalized growth", "setting": "locus YMR277W, strain FCP1, hits give low values", "result": 0.964}, {"measurement": "normalized growth", "setting": "locus YNL006W, strain LST8, hits give low values", "result": 0.98}, {"measurement": "normalized growth", "setting": "locus YNL020C, strain ARK1, hits give low values", "result": 0.911}, {"measurement": "normalized growth", "setting": "locus YNL161W, strain CBK1, hits give low values", "result": 0.955}, {"measurement": "normalized growth", "setting": "locus YNL183C, strain NPR1, hits give low values", "result": 0.881}, {"measurement": "normalized growth", "setting": "locus YNL207W, strain RIO2, hits give low values", "result": 0.955}, {"measurement": "normalized growth", "setting": "locus YNL222W, strain SSU72, hits give low values", "result": 0.957}, {"measurement": "normalized growth", "setting": "locus YNL307C, strain MCK1 (second series), hits give low values", "result": 0.912}, {"measurement": "normalized growth", "setting": "locus YOL078W, strain AVO1, hits give low values", "result": 0.957}, {"measurement": "normalized growth", "setting": "locus YOL136C, strain PFK27, hits give low values", "result": 0.878}, {"measurement": "normalized growth", "setting": "locus YOR061W, strain CKA2, hits give low values", "result": 0.898}, {"measurement": "normalized growth", "setting": "locus YOR119C, strain RIO1, hits give low values", "result": 0.947}, {"measurement": "normalized growth", "setting": "locus YOR231W, strain MKK1, hits give low values", "result": 0.897}, {"measurement": "normalized growth", "setting": "locus YOR329C, strain SCD5, hits give low values", "result": 0.957}, {"measurement": "normalized growth", "setting": "locus YPL031C, strain PHO85, hits give low values", "result": 0.903}, {"measurement": "normalized growth", "setting": "locus YPL153C, strain RAD53, hits give low values", "result": 0.899}, {"measurement": "normalized growth", "setting": "locus YPL204W, strain HRR25, hits give low values", "result": 0.895}, {"measurement": "normalized growth", "setting": "locus YPL209C, strain IPL1, hits give low values", "result": 0.952}, {"measurement": "normalized growth", "setting": "locus YPL256C, strain CLN2, hits give low values", "result": "0.755 (active)"}, {"measurement": "normalized growth", "setting": "locus YPR025C, strain CCL1, hits give low values", "result": 0.954}, {"measurement": "normalized growth", "setting": "locus YPR106W, strain ISR1, hits give low values", "result": 0.95}, {"measurement": "normalized growth", "setting": "locus YPR111W, strain DBF20, hits give low values", "result": 0.937}, {"measurement": "normalized growth", "setting": "strain NNK1, hits give low values", "result": 0.961}, {"measurement": "normalized growth", "setting": "strain TSCII, hits give low values", "result": 0.955}]}
